Z-score and composite z-score data for 9 compounds are collected here from PubChem BioAssay.

Test [1] in a line: compound effects on lung adenocarcinoma cell viability – A549, calcein-AM fluorescence, 48 h, basal, profiling panel (AID 1162). Note: test concentration not given here. The conditions noted are these: higher = more signal.
The nature of test [2]: compound effects on differentiated 3T3-L1 adipocyte viability – cell-based, 3T3-L1 adipocytes, calcein-AM fluorescence, 48 h, basal, profiling panel (AID 1163). Note: test concentration not given here. As to conditions: 3T3-L1 adipocytes viability, higher = more signal.
The nature of test [3]: compound effects on hepatocellular carcinoma cell viability – HepG2, calcein-AM fluorescence, 48 h, basal, profiling panel (AID 1164). Note: test concentration not given here. The conditions noted are these: higher = more signal.
Test [4] is described as follows: compound effects on multiple myeloma cell viability – MM1S, calcein-AM fluorescence, 48 h, basal, profiling panel (AID 1165). Note: test concentration not given here. The conditions noted are these: higher = more signal.
The nature of test [5]: calcein-AM signal in unstimulated myeloma cells – cell-based, calcein-AM fluorescence, 48 h, PK04 Diversity Set, profiling panel (AID 1166).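 Note: cells grown under basal conditions without added stimulus; test concentration not given here.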 As to conditions: RPMI8226 myeloma viability, higher = more signal.
Test [6] in a line: JC-1 mitochondrial signal, unstimulated HepG2 cells – cell-based, JC-1 fluorescence, 24 h, 100 nL compound, profiling panel (AID 1167). Note: test concentration not given here. As to conditions: HepG2 mitochondrial potential, higher = more signal.
Test [7] is described as follows: JC-1 mitochondrial signal, unstimulated adipocytes – cell-based, JC-1 fluorescence, 3T3-L1 adipocytes, 24 h, 100 nL compound, profiling panel (AID 1168). Note: test concentration not given here. The conditions noted are these: JC-1 mitochondrial fluorescence, higher = more signal, called active from +8 up or from −8 down.
The nature of test [8]: JC-1 mitochondrial signal, unstimulated myeloma cells – cell-based, JC-1 fluorescence, RPMI8226, 24 h, 100 nL compound, profiling panel (AID 1169). Note: test concentration not given here. As to conditions: JC-1 mitochondrial potential fluorescence, higher = more signal.
Test [9] in a line: JC-1 mitochondrial signal, unstimulated MM1S myeloma – cell-based, JC-1 fluorescence, 24 h, 100 nL compound, profiling panel (AID 1170). Note: test concentration not given here. As to conditions: MM1S mitochondrial potential, higher = more signal.
A short description of test [10]: resazurin metabolic signal in A549 cells – cell-based, resazurin fluorescence, 24 h, PK04 Diversity Set, profiling panel (AID 1171). Note: test concentration not given here. The conditions noted are these: A549 viability, higher = more signal, called active from +8 up or from −8 down. For orientation: Alamar Blue is a resazurin reagent that responds to reducing activity.
The nature of test [11]: resazurin metabolic signal in HepG2 cells – cell-based, resazurin fluorescence, 24 h, PK04 Diversity Set, profiling panel (AID 1172). Note: test concentration not given here. The conditions noted are these: HepG2 viability, higher = more signal.
Test [12] in a line: budding yeast growth changes without added modifier – OD600, strain BY4716, 24 h, basal condition, primary screen (AID 1173). As to conditions: S. cerevisiae BY4716 growth, OD600, 24 h; higher = more signal, called active from +8 up or from −8 down.
Test [13] is described as follows: viability profiling in MM1S myeloma cells – cell-based, resazurin fluorescence, basal, 24 h, PK04 Diversity Set, profiling panel (AID 1174). Note: test concentration not given here. As to conditions: higher = more signal, called active from +8 up or from −8 down.
In test [14] the target is Dihydroorotate dehydrogenase (quinone), mitochondrial (Plasmodium falciparum (isolate 3D7)) (UniProt Q08210). Nature of the test: inhibition of P. falciparum DHODH – biochemical, C-terminal His tag, absorbance 600 nm, primary screen (AID 1175).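 Note: recombinant parasite enzyme with a five histidine tag at its C terminus; test concentration not given here.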 As to conditions: PfDHODH enzyme, DCIP absorbance 600 nm; higher = more signal, called active from +8 up or from −8 down.
Dihydroorotate dehydrogenase (quinone), mitochondrial (Plasmodium falciparum (isolate 3D7)), sequence (Q08210 whole entry, looked up): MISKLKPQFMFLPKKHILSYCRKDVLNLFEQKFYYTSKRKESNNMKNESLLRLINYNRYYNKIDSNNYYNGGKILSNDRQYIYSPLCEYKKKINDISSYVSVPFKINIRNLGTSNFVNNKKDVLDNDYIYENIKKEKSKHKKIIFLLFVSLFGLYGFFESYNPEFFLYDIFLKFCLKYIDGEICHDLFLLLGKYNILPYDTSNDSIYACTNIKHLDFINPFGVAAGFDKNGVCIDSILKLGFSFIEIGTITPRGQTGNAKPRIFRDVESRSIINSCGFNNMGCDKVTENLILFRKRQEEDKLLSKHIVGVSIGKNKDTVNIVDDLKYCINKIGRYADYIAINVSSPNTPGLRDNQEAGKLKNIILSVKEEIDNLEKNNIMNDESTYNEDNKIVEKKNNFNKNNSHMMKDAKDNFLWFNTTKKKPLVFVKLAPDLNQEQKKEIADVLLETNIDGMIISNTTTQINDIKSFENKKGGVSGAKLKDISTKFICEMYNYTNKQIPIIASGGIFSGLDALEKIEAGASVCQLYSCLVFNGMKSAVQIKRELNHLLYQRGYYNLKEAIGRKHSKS
Test [15] in a line: inhibition of PAO1 biofilm formation – strain PAO1, LB-PBS medium, absorbance 600 nm, primary screen (AID 1176). Note: test concentration not given here. The conditions noted are these: P. aeruginosa PAO1 growth/biofilm, A600, 12 h; higher = more signal.
Test [16] in a line: growth modulation of vineyard yeast isolate – strain RM11-1a, OD600, basal, 24 h, primary screen (AID 1177).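 Note: cultures grown under basal conditions with no added stressor; test concentration not given here.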 The conditions noted are these: S. cerevisiae RM11-1a growth, OD600, 24 h; higher = more signal, called active from +8 up or from −8 down.
A short description of test [17]: growth of efflux-deficient E. coli DRC39 – strain DRC39, OD650, 24 h, E. coli filamentation inducers, primary screen (AID 1178).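 Note: growth measured as culture turbidity by optical density at 650 nm; test concentration not given here.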 As to conditions: E. coli DRC39 acrAB, higher = more signal, called active from +8 up or from −8 down.
Test [18] can be described thus: growth of efflux-deficient E. coli DRC39 – strain DRC39, OD650, 48 h, E. coli filamentation inducers, primary screen (AID 1179).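 Note: screen aims at cell division blockers that make cells filament.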 The conditions noted are these: E. coli DRC39 delta-acrAB growth, higher = more signal, called active from +8 up or from −8 down.
Test [19] is described as follows: viability profiling in RPMI8226 myeloma cells – cell-based, resazurin fluorescence, basal, 24 h, PK04 Diversity Set, profiling panel (AID 1180).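 Note: RPMI8826 multiple myeloma cell line at 5000 cells per well; test concentration not given here.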 As to conditions: higher = more signal.
Test [20] concerns the target E3 ubiquitin-protein ligase XIAP (Homo sapiens) (UniProt P98170). As to the kind of experiment: small molecules binding XIAP protein – biophysical, small-molecule microarray, fluorescence 635 nm, primary screen (AID 1181).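 Note: score merges 667 nm emission and signal to noise over triplicate slides.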 The conditions noted are these: higher = more signal.

Calls of active or inactive are those of the source. Unless noted, the rule behind the calls is not given here.

E3 ubiquitin-protein ligase XIAP (Homo sapiens), sequence (P98170 whole entry, looked up): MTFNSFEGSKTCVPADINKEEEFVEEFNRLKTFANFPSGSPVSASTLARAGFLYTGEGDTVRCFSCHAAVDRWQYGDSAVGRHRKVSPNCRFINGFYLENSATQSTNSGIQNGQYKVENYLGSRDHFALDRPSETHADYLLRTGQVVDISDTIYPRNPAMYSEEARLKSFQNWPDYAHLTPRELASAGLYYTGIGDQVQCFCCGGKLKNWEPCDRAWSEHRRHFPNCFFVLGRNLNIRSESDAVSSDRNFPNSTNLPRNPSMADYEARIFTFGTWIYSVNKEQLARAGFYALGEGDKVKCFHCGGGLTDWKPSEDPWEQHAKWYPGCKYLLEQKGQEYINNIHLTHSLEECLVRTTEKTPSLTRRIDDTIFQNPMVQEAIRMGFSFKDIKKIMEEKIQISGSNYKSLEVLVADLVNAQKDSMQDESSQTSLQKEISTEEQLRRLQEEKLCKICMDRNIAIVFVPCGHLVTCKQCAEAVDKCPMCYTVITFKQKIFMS

Regarding `CC1CC/C=C\[C@H]2OC34C=CCN(CCN5CCOCC5)C(=O)[C@H]3N(C(C)CO)C(=O)[C@@H]4C2C(=O)O1` (stereo not given in full), the z-score in test [1] was 0.956; in [2], -0.491; in test [3], 1.2; in test [4] it was 1.29; in test [5], -0.143; in [6] it was 0.602. The z-score was 0.225 (inactive) in test [7]; 0.0954 in test [8]; -0.722 in test [9]; -0.387 (inactive) in test [10]; -0.0282 in test [11]; -0.348 (inactive) in test [12]. In addition, the z-score in test [13] was -0.0757 (inactive); in test [15], -0.0711 (inactive); in [16], 0.366 (inactive); in test [17], -0.0135 (inactive); in test [18], 0.432 (inactive); in test [19], -0.574. Also, the composite z-score in [14] is -1.44 (inactive); in [20], -0.0807.
`CS(=O)(=O)CCOC(=O)C1=CC(CCCO)=CC(C2CC2)N(Cc2cccc(OC(F)(F)F)c2)C=C1C(=O)OCCS(C)(=O)=O` (stereo not given): the z-score in test [1] was 0.78; in test [2], 0.751; in test [3] it was 0.572; in test [4] it was -2.98; in test [5] it was -1.18; in test [6], 1.92. In addition, the z-score was -0.374 (inactive) in test [7]; -0.34 in test [8]; -0.0798 in test [9]; 0.538 (inactive) in test [10]; 0.0407 in test [11]; -2.55 (inactive) in test [12]. In addition, the z-score in test [13] is 0.0932 (inactive); in test [15], 0.342 (inactive); in test [16], 0.416 (inactive); in test [17], 0.9 (inactive); in test [18], 0.241 (inactive); in test [19], 0.329. Further, the composite z-score is -0.0527 (inactive) in [14] and 0.0363 in test [20].
Take `COCCOC(=O)N1C(=O)[C@@]2(c3ccccc31)[C@H](c1ccccc1OCCO)N1[C@H](c3ccccc3)[C@H](c3ccccc3)OC(=O)[C@H]1[C@@H]2C(=O)N1CCCCCCC1`: the z-score in test [1] is -0.785; in [2] it was 1; in test [3], 0.104; in test [4] it was -2.51; in [5] it was -1.75; in test [6], 0.179. The z-score in test [7] was -0.256 (inactive); in test [8] it was -0.641; in test [9], -1.07; in [10], -0.585 (inactive); in test [11], 0.293; in test [12], 1.7 (inactive). Besides, the z-score in test [13] was -0.097 (inactive); in test [15] it was 2.48 (inactive); in test [16], 1.39 (inactive); in test [17], 0.542 (inactive); in test [18] it was -1.15 (inactive); in [19], -0.353. The composite z-score in [14] was 0.054 (inactive); in test [20], 1.57.
`O=C1C2C=CC(C(O)c3ccco3)N(Nc3ccccc3)C2C(=O)N1c1ccccc1` (stereo not given): the z-score in test [1] is 0.133; in test [2] it was -1.03; in test [3] it was 0.473; in test [4], 0.249; in [5], 0.458; in test [6] it was -0.45. Also, the z-score in [7] is 0.255 (inactive); in test [8], -0.364; in test [9] it was -0.267; in test [10] it was 0.649 (inactive); in test [11], 0.875; in [12], -0.633 (inactive). Also, the z-score is -0.321 (inactive) in [13]; -0.283 (inactive) in test [15]; 0.829 (inactive) in test [16]; -0.706 (inactive) in test [17]; 0.154 (inactive) in test [18]; 0.628 in test [19]. The composite z-score in [14] was 1.05 (inactive); in test [20], -0.0264.
With `CCCC=C(CCC)[C@@H](NS(=O)(=O)c1cccc2cccnc12)c1ccc(-c2ccccc2)cc1`, the z-score in test [1] is -0.97; in test [2], -0.411; in test [3] it was -0.615; in [4] it was -1.95; in [5] it was -4.54; in [6] it was -3.54. The z-score is -0.0229 (inactive) in test [7]; -0.361 in test [8]; -0.844 in test [9]; 0.864 (inactive) in test [10]; 1.15 in test [11]; 0.928 (inactive) in test [12]. Besides, the z-score in test [13] was 1.02 (inactive); in [15], -0.787 (inactive); in test [16], 0.52 (inactive); in [17], -0.24 (inactive); in test [18] it was -0.342 (inactive); in test [19], 1.27. The results for the composite z-score in test [14] and in [20] were -0.0926 (inactive) and 0.072, respectively.
`COCCOC(=O)N1C(=O)[C@@]2(c3cc(C#CCNC(N)=O)ccc31)[C@H](c1ccc(OCCO)cc1)N1[C@H](c3ccccc3)[C@H](c3ccccc3)OC(=O)[C@H]1[C@@H]2C(N)=O`: the z-score in test [1] was 0.586; in test [2], -0.0118; in test [3], 0.334; in [4], -1.24; in [5], -0.668; in [6], -1.7. Also, the z-score is 0.407 (inactive) in [7]; -0.185 in [8]; -0.604 in [9]; 0.266 (inactive) in [10]; -0.373 in test [11]; 1.19 (inactive) in [12]. In addition, the z-score in [13] is 0.421 (inactive); in test [15], 0.858 (inactive); in test [16], 2.4 (inactive); in test [17], 0.146 (inactive); in [18] it was 0.384 (inactive); in test [19] it was 0.637. The figures for the composite z-score in test [14] and in [20] were -0.0174 (inactive) and -0.0414, respectively.
Consider `COc1ccc([Si](C)(C)[C@H]2[C@H](CC(=O)N3CCC[C@H]3CO)O[C@@]3(C(=O)N(Cc4ccc(N5CCC5=O)cc4)c4ccccc43)[C@@H]2C)cc1`, for which the z-score in [1] is -0.428; in [2], 0.303; in test [3], -0.784; in [4], -2.65; in [5], -3.76; in test [6] it was 1.26. Besides, the z-score in test [7] is 0.198 (inactive); in test [8], -1.09; in test [9], 0.309; in test [10] it was -0.737 (inactive); in test [11], -1.39; in [12] it was -0.942 (inactive). The z-score in [13] is -1.7 (inactive); in [15], 1 (inactive); in test [16], 0.194 (inactive); in test [17] it was -1.17 (inactive); in test [18], -1.29 (inactive); in [19] it was -0.944. In addition, the values for the composite z-score in test [14] and in [20] were -5.46 (inactive) and -0.0339, respectively.
For the compound `C=CCC(OC(C)=O)[C@@H]1[C@@H](N(Cc2ccc(-c3cccc(C(F)(F)F)c3)o2)C(=O)c2cccc3ccccc23)c2cc(OCCCO)ccc2N1C(=O)Cc1ccc(OC)cc1` (stereo not given in full), the z-score was 0.546 in [1]; 0.612 in test [2]; 0.598 in [3]; -1.16 in test [4]; -1.76 in test [5]; 2.32 in test [6]. Besides, the z-score in [7] is 0.0601 (inactive); in test [8], -0.748; in test [9], -0.0799; in test [10], 0.643 (inactive); in [11] it was 0.119; in test [12] it was -1.8 (inactive). Besides, the z-score in test [13] is 0.0814 (inactive); in [15], -1.17 (inactive); in test [16] it was -0.0592 (inactive); in test [17] it was 1.11 (inactive); in [18], 0.721 (inactive); in test [19] it was -0.189. The results for the composite z-score in [14] and in [20] were -0.349 (inactive) and -0.102, respectively.
As to `CC=CC(O)C1C=CC2C(=O)NC(=O)C2N1Nc1ccccn1` (stereo not given), the z-score in [1] is 0.0403; in [2], -1.24; in test [3], -0.154; in test [4], -0.228; in [5], -0.496; in test [6], 0.0853. In addition, the z-score is -0.288 (inactive) in test [7]; 0.137 in test [8]; -0.121 in test [9]; -1.14 (inactive) in test [10]; -1.45 in test [11]; 0.866 (inactive) in test [12]. In addition, the z-score in test [13] was -0.949 (inactive); in test [15] it was 0.667 (inactive); in [16], 1.83 (inactive); in test [17] it was -0.837 (inactive); in test [18], 0.272 (inactive); in test [19] it was -0.349. The composite z-score in [14] was 0.434 (inactive); in test [20] it was -0.031.
